High-throughput results as filed in PubChem BioAssay.
Rows were chosen to be rich in hits. Some 2.8% of all compounds tested hit in one or more screens of this group.
WRN helicase inh: blocks human WRN helicase; Potency, µM (top dose mostly 114 µM), for the others: at the top dose activity change, negative = inhibition, actives largely listed as inhibitors; WRN helicase unwinding, fluorescent forked duplex, kinetic; AID 651768; 360,000 compounds, 0.46% hits; Q14191; note: potency is the fitted concentration of half-maximal effect; % is set by controls: 0 for no effect and ±100 for the full control effect; nearly all actives have a fitted effect of over 55% in size
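Primary qHTS, 1536-well format. 20 nM WRN + compound, 15 min RT; start with 100 nM forked fluorophore/quencher duplex, 2 mM ATP (final); kinetic read ex 525/em 598 nm.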
Pol beta inh: blocks human DNA polymerase beta activity. P06746. Pol beta primer extension/strand displacement, fluorescence kinetic. Potency, µM (doses to about 114 µM), inactives show top-dose activity change, negative = inhibition, actives largely listed as inhibitors. 340,000 compounds, 1.3% hits. AID 485314; note: potency is the fitted concentration of half-maximal effect; % is set by controls: 0 for no effect and ±100 for the full control effect
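Values derive from four-parameter Hill fits of normalized kinetic data: reads at 0 and 10 min following addition of 50 nM substrate to 10 nM Pol beta preincubated 15 min with compound.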
Pol eta inh: blocks human DNA polymerase eta activity | recombinant Pol eta, fluorescent DNA replication assay | Potency, µM (top dose mostly 114 µM), without a hit: top-dose activity change, negative = inhibition, usual class: inhibitors | 390,000 compounds, 1.2% hits; note: potency is the fitted concentration of half-maximal effect; % is set by controls: 0 for no effect and ±100 for the full control effect
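Fluorescent replication assay: 50 nM final substrate added after a 15 min room-temperature compound preincubation with 10 nM enzyme. Signal taken at 0 min and again at 10 min.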
PI5P4K alpha inh: inhibitors of human PI5P4K alpha. P48426. PI5P4Kalpha enzyme, ADP-Glo luminescence, 60 min; hits give low values. max response, %. 330,000 compounds, 1.2% hits. AID 652105; active = max response of -50% or lower; inconclusive = between -30% and -50%; inactive = -30% or higher; note: value at the top dose of about 77 µM; % is set by controls: 0 for no effect and ±100 for the full control effect
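Luminescence from ADP-Glo served as readout of PI5P4Kalpha activity in a qHTS format. Reaction: enzyme, substrate, compound, ATP at 5 microM final, 60 min at RT.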
POLI inh: inhibitors of human DNA polymerase iota; Q9UNA4; Pol iota fluorescent replication assay, 10 min; Potency, µM (top dose mostly 115 µM), for inactives: top-dose activity, negative = inhibition, actives largely listed as inhibitors; 390,000 compounds, 1% hits; AID 588590; note: potency is the fitted concentration of half-maximal effect
Target sequence (Q9UNA4 whole entry, looked up): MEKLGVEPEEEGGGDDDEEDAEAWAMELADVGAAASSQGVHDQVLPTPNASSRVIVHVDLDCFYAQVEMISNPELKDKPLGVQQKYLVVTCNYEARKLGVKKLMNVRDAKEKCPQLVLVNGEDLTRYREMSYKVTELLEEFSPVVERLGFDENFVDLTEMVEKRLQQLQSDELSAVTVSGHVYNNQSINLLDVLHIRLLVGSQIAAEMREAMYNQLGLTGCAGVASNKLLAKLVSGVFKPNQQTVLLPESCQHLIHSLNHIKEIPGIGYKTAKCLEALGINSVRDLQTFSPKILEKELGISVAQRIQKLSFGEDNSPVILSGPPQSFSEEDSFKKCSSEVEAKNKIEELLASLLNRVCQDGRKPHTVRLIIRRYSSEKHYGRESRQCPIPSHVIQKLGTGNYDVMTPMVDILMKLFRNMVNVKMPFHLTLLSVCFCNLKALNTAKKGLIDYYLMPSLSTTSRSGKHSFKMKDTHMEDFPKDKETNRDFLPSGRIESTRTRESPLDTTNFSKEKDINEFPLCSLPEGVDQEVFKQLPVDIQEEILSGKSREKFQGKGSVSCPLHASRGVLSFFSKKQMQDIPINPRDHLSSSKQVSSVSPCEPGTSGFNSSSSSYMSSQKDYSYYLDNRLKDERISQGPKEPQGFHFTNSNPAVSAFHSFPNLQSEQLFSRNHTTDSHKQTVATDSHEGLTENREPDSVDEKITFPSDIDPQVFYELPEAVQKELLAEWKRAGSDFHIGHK
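Fluorescent replication assay read twice, at 0 min and 10 min after adding 50 nM (final) substrate. Enzyme (10 nM) and compounds were first incubated 15 min at room temperature; enzyme-free buffer wells were negative controls.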
Pol kappa inh: inhibitors of human DNA polymerase kappa. purified Pol kappa, fluorescent DNA synthesis assay, 10 min. Potency, µM (series often up to 107 µM), for inactives: at the highest dose activity, negative = inhibition, actives largely listed as inhibitors. 400,000 compounds, 0.53% hits; note: potency is the fitted concentration of half-maximal effect; % is set by controls: 0 for no effect and ±100 for the full control effect
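Pol kappa 10 nM + cpd, 15 min RT; start w/ substrate 50 nM final; fluorescence kinetic read, 0 and 10 min. Neg ctrl: buffer, no enzyme.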
* hit, by the source's call; ? = inconclusive; nt = no result shown; [ ] = another dose, or the depositor's remark. Unless noted, calls come from the whole dose curve; as a rule, active = well fitted curve in the direction sought with a large enough effect; inconclusive = small, poorly fitted or top-dose-only effect, or another doubt; inactive = no such curve, though single readings can be large; an effect the other way counts as inactive or inconclusive.

SMILES	WRN helicase inh	Pol beta inh	Pol eta inh	PI5P4K alpha inh	POLI inh	Pol kappa inh
O=c1c(CO)cc(CO)cc(CO)c1O	-1.0%	2.1%	0.4%	5.4	?	-1.8%
O=c1c2ccccc2nc(SCc2cc(=O)n3ccsc3n2)n1CCCO	nt	31.6µM*	nt	nt	nt	nt
Nc1cccc(/C=C2\C=Cc3ccccc32)c1	nt	nt	nt	nt	?	-28.3%
CC(=O)Nc1nnc(SCc2cc(=O)c3cccc(Cl)c3[nH]2)s1	nt	5.1%	-14.9%	nt	89.1µM*	-1.6%[60.1 µM]
CC(C)COc1ccc(C(=O)N(Cc2cccc(F)c2)C2CCS(=O)(=O)C2)cc1 (centres undefined)	nt	20.7%	-21.9%	nt	-10.2%	4.5%
Cc1cccc(OC(=O)Nc2ccc(C(=O)O)c(O)c2)c1	-2.0%	nt	-8.7%	-54.5*	nt	nt
COc1ccccc1OCC(=O)Nc1cc(NC(=O)COc2ccccc2OC)cc(C(=O)O)c1	-23.0%	-2.8%	-6.8%	-4.6	196.6%	-11.2%
CC1/C=C/C=C/C=C/C=C/C=C/C=C/C=C/C(OC2OC(C)C(O)C(N)C2O)CC2O[C@@](O)(CC(O)CC(O)C(O)CCC(O)CC(O)CC(=O)OC(C)[C@H](C)C1O)CC(O)C2C(=O)O (some centres undefined)	nt	nt	nt	nt	nt	3.55µM*
COc1ccc(-c2ccc(=O)n(CC(=O)NCc3ccco3)n2)cc1	-32.8%	50.1µM*	?	-17.7	?	-3.6%
Cc1cccc(NC(=O)Cn2c(=O)n(Cc3ccc4c(c3)OCO4)c(=O)c3oc4ccccc4c32)c1C	nt	9.4%	-18.5%	nt	3.6%	1.2%
O=C(O)CCCCCNS(=O)(=O)c1ccc2c3c(cccc13)C(=O)N2	?	15.8µM*	?	-12.7	?	?
O=C(N/N=C/C(Cl)=C/c1ccc([N+](=O)[O-])cc1)C(=O)Nc1ccccc1C(=O)O	?	20µM*	44.7µM*	-50.2*	17.8µM*	?
CC1CN(C2=Nc3cccc4cccc2c34)CC(C)O1 (centres undefined)	-1.5%[11.6 µM]	19.1%	-7.4%	15.0	25.1µM*	12.4%
COc1ccc(CN(C)C(=O)c2cc(S(=O)(=O)Nc3ccccc3F)ccc2C)c(OC)c1	-15.7%	12.3%	-4.4%	0.6	6.4%	-19.1%
C(=Nc1ccc(/C=C/c2ccnc3ccccc23)cc1)c1ccc2c(c1)OCO2	nt	nt	nt	nt	-25.9%	-71.8%
CCCC(=O)Nc1nnc(Sc2ccc(N(C)C)cc2)s1	5.0%	5.1%	5.3%	0.8	3.4%	0.9%
Cc1ccc(-n2ccc(=O)c(C(=O)Nc3ccc(S(=O)(=O)Nc4nccc(C)n4)cc3)n2)cc1	-13.7%	-13.7%	39.8µM*	-29.9	?	-14.3%
COC(=O)/C=C1\SC(=Nc2ccc(OC)cc2)NC1=O	-6.1%	-10.0%	-14.5%	-6.8	4.9%	-1.2%
CN(Cc1ccccc1)S(=O)(=O)c1ccc2[nH]c(=O)oc2c1	1.1%	-0.9%	-14.5%	-0.1	-14.3%	-0.7%
Oc1cccc(O)c1O	nt	nt	nt	nt	nt	2.99µM*
CC1=CC(c2ccccc2)n2nc(N3C(=O)c4ccccc4C3=O)nc2N1 (centres undefined)	-13.5%[57.1 µM]	-15.6%	-19.4%	nt	6.8%	44.7µM*
CC[C@H](C)[C@H](NC(=O)[C@H](Cc1ccc(O)cc1)NC(=O)[C@H](CCCNC(=N)N)NC(=O)[C@H](CCCNC(=N)N)NC(=O)[C@H](CC(C)C)NC(=O)[C@H](CC(=O)O)NC(=O)[C@H](C)NC(=O)[C@H](C)NC(=O)[C@H](Cc1ccc(O)cc1)NC(=O)[C@H](CCC(N)=O)NC(=O)[C@H](C)NC(=O)[C@H](CCSC)NC(=O)[C@H](CCC(N)=O)NC(=O)[C@H](CCC(=O)O)NC(=O)[C@@H]1CCCN1C(=O)[C@@H](NC(=O)[C@H](C)NC(=O)[C@H](CC(N)=O)NC(=O)[C@H](CC(=O)O)NC(=O)CNC(=O)[C@@H]1CCCN1C(=O)[C@H](Cc1ccc(O)cc1)NC(=O)[C@@H](NC(=O)[C@@H]1CCCN1C(=O)[C@H](CCC(=O)O)NC(=O)[C@H](CC(C)C)NC(=O)[C@@H]1CCCN1C(=O)[C@H](C)N)C(C)C)[C@@H](C)O)C(=O)N[C@@H](CC(N)=O)C(=O)N[C@@H](CCSC)C(=O)N[C@@H](CC(C)C)C(=O)N[C@H](C(=O)N[C@@H](CCCNC(=N)N)C(=O)N1CCC[C@H]1C(=O)N[C@@H](CCCNC(=N)N)C(=O)N[C@@H](Cc1ccc(O)cc1)C(N)=O)[C@@H](C)O	nt	nt	nt	nt	nt	18.2%[60.1 µM]
COc1ccccc1NC(=S)N(CCCN1CCOCC1)Cc1cccs1	-24.0%	0.0%	-9.3%	1.1	61.4%	6.7%
Cc1ccc(-c2cc(-c3ccccc3)c(C#N)c(N)n2)o1	-18.5%	11.9%	-8.4%	-58.5*	-2.9%	-9.4%
COC(=O)c1cccc(N2CCCC2=O)c1	3.2%	-23.7%	3.4%	0.4	11.2%	3.2%
SMILES	WRN helicase inh	Pol beta inh	Pol eta inh	PI5P4K alpha inh	POLI inh	Pol kappa inh
CCOC(=O)c1c(C)oc2c1c(CN1CCN(C(=O)OCC)CC1)c(O)c1ccccc12	?	23.7%	-12.3%	-56.2*	23.9%	-3.0%
Oc1c(Cl)cc(Cl)cc1Sc1cc(Cl)cc(Cl)c1O	nt	22.4µM*	nt	nt	nt	?
CC1=[N+](C)c2ccc3ccccc3c2C1(C)C	25.1µM*	1.5%	-11.9%	-5.5	?	-21.2%
CC(=O)Nc1cccc(C(=O)/C=C/c2ccc(N(C)C)cc2)c1	?	50.1µM*	?	1.1	22.4µM*	?
O=C(O)c1cccc(N2C(=O)c3ccc(Oc4ccc(Cl)cc4)cc3C2=O)c1	-8.1%	89.1µM*	0.2%	-5.5	56.4%	-25.8%
CC1CC(C)CN(C(=O)c2ccccc2Nc2ccc(SC(F)F)cc2)C1 (centres undefined)	-6.2%	7.7%	-15.4%	6.3	-0.4%	-8.4%
CC(C)(C)OC(=O)N1CCC(c2c(C(=O)NCCN3CCCC3)cnn2-c2ccc(Cl)cc2)CC1	nt	8.8%	-13.4%	nt	36.2%	0.2%
COc1ccc(-c2cc(=O)c3c(O)c(OC)c(O)cc3o2)cc1	-10.2%	?	-18.5%	-19.6	-9.1%	-5.4%
O=C(Nc1ccc(Cl)c(Cl)c1)c1ccc(Cl)c(Cl)c1	-1.5%	21.0%	-22.4%	18.0	-25.8%	-18.1%
COc1ccc(CN2C(=O)c3ccccc3C2=O)cc1C(=O)N(C)CC(=O)Nc1ccc(F)cc1	0.2%	nt	-20.4%	2.8	17.3%	-1.3%
N#C/C(=C\c1ccccc1O)C(=O)Nc1cccnc1	4.0%[11.6 µM]	3.2%	?	-19.1	89.1µM*	-26.2%
CNc1oc(Cc2ccccc2)nc1S(=O)(=O)c1ccccc1	?	1.4%	1.9%	-84.6*	3.5%	-12.3%
O=C(c1cc(-c2ccc(Br)cc2)nc2ccccc12)N1CCC1	-32.0%	nt	0.0%	-4.5	33.4%	-9.3%
Oc1ccc(Nc2nc(NCC3CCCO3)c3ccccc3n2)cc1 (centres undefined)	35.5µM*	?	-13.3%	-3.6	-2.7%	-26.0%
